What all share (experiment): NCI-60 one-dose screen, 48 h (100 = growth as untreated, 0 = no growth, -100 = all killed)
One experiment concerns HT29 colon. Particulars: 10 µM unless noted.
In the next experiment the test system is SNB-75 CNS. The note with it: 10 µM unless noted.
The test system of the next experiment is SNB-19 CNS. The note with it: 10 µM unless noted.
For another experiment, the system named is U251 CNS. The note with it: 10 µM unless noted.
A further experiment concerns PC-3 prostate. Particulars: 10 µM unless noted.
For a further experiment, the system named is SK-MEL-5 melanoma. The note with it: 10 µM unless noted.
Another experiment has as its system UACC-62 melanoma. The note with it: 10 µM unless noted.
The subject of the next experiment is LOX IMVI melanoma. Particulars: 10 µM unless noted.
The next experiment deals with SK-MEL-28 melanoma. Particulars: 10 µM.
Another experiment has as its system SK-MEL-2 melanoma. Particulars: 10 µM unless noted.
The subject of another experiment is SN12C renal. Particulars: 10 µM unless noted.
The test system of a further experiment is UO-31 renal. Particulars: 10 µM unless noted.
For a further experiment, the system named is TK-10 renal. Particulars: 10 µM unless noted.
The test system of the next experiment is ACHN renal. Particulars: 10 µM unless noted.
The next experiment has as its system CAKI-1 renal. Particulars: 10 µM unless noted.
For a further experiment, the system named is A498 renal. The note with it: 10 µM unless noted.
The next experiment has as its system CCRF-CEM leukemia. Particulars: 10 µM unless noted.
A further experiment concerns MOLT-4 leukemia. The note with it: 10 µM unless noted.
For another experiment, the system named is SR leukemia. Particulars: 10 µM unless noted.

The record followed here is PubChem BioAssay (NCI).

This is part of a sample that, as a whole, favours compounds with a hit. Of some 83,000 tested, about 20% had one in any assay.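 Results are percent growth after 48 hours of single-concentration exposure. 100 means growth as in untreated cells, lower positive values show inhibition; negative values down to -100 show cell death.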 A number with no mark means an inactive call. Calls of active or inactive are those of the source. How the source made its calls: active means growth percent below 10; inactive means the rest.

`CCOC(=O)C1(C(=O)OCC)N=C(c2ccccc2)C=C1c1ccccc1`: the growth in the experiment with HT29 colon was 76.2%; in the experiment on SNB-75 CNS, 81.2%; in the experiment with SNB-19 CNS, 95.4%; in the experiment with U251 CNS it was 83.3%; in the experiment on PC-3 prostate, 83.8%; with SK-MEL-5 melanoma, 90.1%. Besides, the growth with UACC-62 melanoma was 82%; with LOX IMVI melanoma it was 94.9%; in the experiment on SK-MEL-28 melanoma, 105%; with SK-MEL-2 melanoma, 82.8%; in the experiment on SN12C renal, 89.8%; in the experiment with UO-31 renal, 76%. Moreover, the growth is 112% with TK-10 renal; 87.7% in the experiment on ACHN renal; 83.1% in the experiment on CAKI-1 renal; 84.4% with A498 renal; 77.5% with CCRF-CEM leukemia; 81.1% in the experiment with MOLT-4 leukemia. Also, the growth with SR leukemia is 69.7%.
On to `O=C(Nc1ccsc1C(=O)NC1CCCCC1)c1ccc(F)cc1`, for which the growth with HT29 colon is 92.9%; with SNB-75 CNS it was 85.2%; in the experiment with SNB-19 CNS it was 98.8%; in the experiment with U251 CNS, 101%; with PC-3 prostate it was 67.9%; in the experiment with SK-MEL-5 melanoma it was 105%. The growth was 103% with UACC-62 melanoma; 97.7% in the experiment with LOX IMVI melanoma; 96.4% in the experiment on SK-MEL-28 melanoma; 121% in the experiment on SK-MEL-2 melanoma; 98.3% in the experiment on SN12C renal; 94.4% in the experiment on UO-31 renal. The growth is 114% in the experiment on TK-10 renal; 101% in the experiment on ACHN renal; 95.6% in the experiment with CAKI-1 renal; 95.5% with A498 renal; 66.6% in the experiment with CCRF-CEM leukemia; 95.6% with MOLT-4 leukemia. In addition, the growth in the experiment with SR leukemia was 79.4%.
On to `O=C(NCCCN1CCC(N2CCCCC2)CC1)C1=Cc2cc(Br)ccc2OC1`, for which the growth was 17.9% with HT29 colon; 44.7% in the experiment on SNB-75 CNS; 58.8% with SNB-19 CNS; 37% in the experiment on U251 CNS; 17.5% in the experiment with PC-3 prostate; 68% in the experiment on SK-MEL-5 melanoma. Moreover, the growth in the experiment with UACC-62 melanoma is 53.6%; with LOX IMVI melanoma, 31.3%; with SK-MEL-28 melanoma, 80.9%; in the experiment on SK-MEL-2 melanoma, 35.5%; in the experiment on SN12C renal it was 57.7%; in the experiment on UO-31 renal, 21.8%. Further, the growth in the experiment with TK-10 renal was 60%; in the experiment with ACHN renal, 37.7%; with CAKI-1 renal, 54.5%; with A498 renal, 52.7%; in the experiment with CCRF-CEM leukemia, 27.4%; in the experiment with MOLT-4 leukemia, 11.9%. Besides, the growth in the experiment on SR leukemia was 11.4%.
`COc1cc(C#N)cc2[nH]c(=O)oc12`: the growth in the experiment on HT29 colon was 106%; in the experiment on SNB-75 CNS it was 71.9%; in the experiment with SNB-19 CNS it was 106%; in the experiment with U251 CNS it was 92.4%; with PC-3 prostate it was 102%; with SK-MEL-5 melanoma, 96.7%. Further, the growth in the experiment on UACC-62 melanoma was 113%; in the experiment on LOX IMVI melanoma, 111%; in the experiment on SK-MEL-28 melanoma, 107%; in the experiment with SK-MEL-2 melanoma, 106%; with SN12C renal, 115%; with UO-31 renal, 85.6%. Also, the growth in the experiment with TK-10 renal was 103%; with ACHN renal, 99.7%; in the experiment with CAKI-1 renal it was 91.8%; with A498 renal, 82.5%; in the experiment with CCRF-CEM leukemia, 109%; in the experiment with MOLT-4 leukemia, 123%. Further, in the experiment on SR leukemia, the growth was 120%.
Regarding `Cc1ccc2cc3c(N)c4c(C)ccc(C)c4nc3nc2c1`, the growth with HT29 colon is 4.73% (active); in the experiment on SNB-75 CNS, 41.2%; with SNB-19 CNS, 80.2%; with U251 CNS it was -5.79% (active); in the experiment on PC-3 prostate it was 63.9%; in the experiment with SK-MEL-5 melanoma, 11.8%. The growth with UACC-62 melanoma was -73% (active); in the experiment on LOX IMVI melanoma, -53.8% (active); in the experiment on SK-MEL-28 melanoma it was -80.6% (active); with SK-MEL-2 melanoma, -33.2% (active); in the experiment on SN12C renal, 63.9%; in the experiment on UO-31 renal, 10.4%. In addition, the growth in the experiment with TK-10 renal is 66.6%; in the experiment on ACHN renal, 60.8%; in the experiment with CAKI-1 renal, 7.98% (active); in the experiment on A498 renal, 41.9%; with CCRF-CEM leukemia, 39.6%; in the experiment on MOLT-4 leukemia, 44.8%. The growth with SR leukemia is -9.96% (active).
`CCOC(=O)c1cc2c(n1Cc1cc(OC)cc(OC)c1)-c1oncc1CCC2`: the growth in the experiment with HT29 colon is 6.58% (active); in the experiment with SNB-75 CNS, 16.3%; with SNB-19 CNS, 28.5%; in the experiment with U251 CNS, 17.3%; in the experiment with PC-3 prostate, 33.2%; with SK-MEL-5 melanoma it was 1.12% (active). The growth with UACC-62 melanoma is 31.6%; with LOX IMVI melanoma it was 25.3%; with SK-MEL-28 melanoma it was 53.3%; in the experiment with SK-MEL-2 melanoma, 41.8%; in the experiment with SN12C renal, 38.3%; in the experiment with UO-31 renal, 18.5%. For the same compound, the growth with TK-10 renal is 56.6%; with ACHN renal it was 37.6%; in the experiment on CAKI-1 renal, 42.2%; with A498 renal, -14.5% (active); with CCRF-CEM leukemia, 9.16% (active); in the experiment on MOLT-4 leukemia, 18%. For the same compound, the growth with SR leukemia is 9.52% (active).
`COc1ccc(Cn2c(Br)c3c(c2Br)-c2nc(NC(=O)c4ccc(OC)cc4)sc2CC3)cc1`: the growth with HT29 colon was 84.8%; in the experiment with SNB-75 CNS, 48.2%; in the experiment on SNB-19 CNS, 80.1%; with U251 CNS, 67.8%; in the experiment with PC-3 prostate, 71.5%; with SK-MEL-5 melanoma, 62.1%. The growth is 63.5% in the experiment on UACC-62 melanoma; 80.3% with LOX IMVI melanoma; 81.8% in the experiment on SK-MEL-28 melanoma; 83.8% with SK-MEL-2 melanoma; 85.1% in the experiment on SN12C renal; 44.9% with UO-31 renal. Moreover, the growth is 89.4% in the experiment on TK-10 renal; 51.8% with ACHN renal; 76.2% in the experiment on CAKI-1 renal; 65.9% in the experiment with A498 renal; 85.3% in the experiment on CCRF-CEM leukemia; 94.7% with MOLT-4 leukemia. Also, in the experiment with SR leukemia, the growth was 67.4%.
On to `COc1ccc(-c2nsc3c2NC(=O)CC3c2cccc(OC)c2)cc1` (configuration not stated), for which the growth in the experiment on HT29 colon is 8.58% (active); in the experiment on SNB-75 CNS, -17.5% (active); in the experiment on SNB-19 CNS, 70.3%; in the experiment on U251 CNS, 37.8%; in the experiment on PC-3 prostate, 23.8%; in the experiment on SK-MEL-5 melanoma it was 31.6%. Further, the growth was 41.5% with UACC-62 melanoma; 50.3% in the experiment with LOX IMVI melanoma; 45.3% in the experiment on SK-MEL-28 melanoma; 34.1% in the experiment on SK-MEL-2 melanoma; 66.9% in the experiment on SN12C renal; 46.3% with UO-31 renal. In addition, the growth in the experiment on TK-10 renal was 61.9%; with ACHN renal, 55.1%; in the experiment with CAKI-1 renal it was 32.9%; in the experiment on A498 renal, 27.4%; with CCRF-CEM leukemia, 14.2%; with MOLT-4 leukemia, 32.2%. Further, in the experiment on SR leukemia, the growth was 24.3%.
